Measured values: the supplement of paper PMC11732987, “Enantioselective OTUD7B fragment discovery through chemoproteomics screening and high-throughput optimisation” (Communications Chemistry, 2025)

Key:
Assay in all cases: log2 ratio of Biotin-Ahx-Ub-VS probe labelling (fragment/DMSO); higher = less target engagement (more negative = stronger competition), active = hit call of the paper (q ≤ 0.05, log2 ratio ≤ -1)
Details in all cases: compound concentration: 200 uM; treatment time: 3 h
USP19 = molecular target: T1, USP19 (UniProt O94966)
T1 sequence (whole entry): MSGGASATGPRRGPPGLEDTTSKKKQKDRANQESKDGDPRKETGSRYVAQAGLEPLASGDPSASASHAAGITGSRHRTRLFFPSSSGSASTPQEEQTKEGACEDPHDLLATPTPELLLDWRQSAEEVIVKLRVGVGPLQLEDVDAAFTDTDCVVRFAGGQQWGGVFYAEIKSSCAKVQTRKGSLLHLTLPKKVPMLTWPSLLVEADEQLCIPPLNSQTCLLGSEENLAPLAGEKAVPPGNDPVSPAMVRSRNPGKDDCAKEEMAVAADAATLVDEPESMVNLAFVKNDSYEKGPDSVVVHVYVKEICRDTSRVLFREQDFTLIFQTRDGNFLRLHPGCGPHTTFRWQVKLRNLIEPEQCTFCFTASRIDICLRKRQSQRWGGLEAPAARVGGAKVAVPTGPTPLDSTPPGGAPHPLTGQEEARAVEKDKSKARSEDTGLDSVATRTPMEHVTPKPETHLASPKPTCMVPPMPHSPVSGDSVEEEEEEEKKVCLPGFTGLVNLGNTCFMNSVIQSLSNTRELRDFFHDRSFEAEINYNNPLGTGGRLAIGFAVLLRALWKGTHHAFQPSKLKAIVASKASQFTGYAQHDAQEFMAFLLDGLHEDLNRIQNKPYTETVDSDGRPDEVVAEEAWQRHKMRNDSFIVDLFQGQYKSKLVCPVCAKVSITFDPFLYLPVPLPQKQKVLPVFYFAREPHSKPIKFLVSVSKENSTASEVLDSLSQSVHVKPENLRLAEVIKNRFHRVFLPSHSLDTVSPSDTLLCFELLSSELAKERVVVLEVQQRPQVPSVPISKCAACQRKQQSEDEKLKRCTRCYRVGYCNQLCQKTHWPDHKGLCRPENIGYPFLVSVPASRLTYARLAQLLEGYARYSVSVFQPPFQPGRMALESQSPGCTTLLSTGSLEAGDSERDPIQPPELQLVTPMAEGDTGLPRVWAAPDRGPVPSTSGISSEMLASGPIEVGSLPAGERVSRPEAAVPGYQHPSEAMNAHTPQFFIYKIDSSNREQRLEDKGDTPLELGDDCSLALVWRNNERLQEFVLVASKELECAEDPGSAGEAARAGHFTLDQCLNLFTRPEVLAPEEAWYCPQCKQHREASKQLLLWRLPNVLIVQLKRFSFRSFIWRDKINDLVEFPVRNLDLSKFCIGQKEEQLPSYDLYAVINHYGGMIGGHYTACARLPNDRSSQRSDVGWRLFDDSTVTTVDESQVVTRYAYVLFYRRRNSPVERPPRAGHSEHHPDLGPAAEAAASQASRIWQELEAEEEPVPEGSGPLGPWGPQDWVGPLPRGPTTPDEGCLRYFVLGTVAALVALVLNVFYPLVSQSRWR
How it was run: (§1)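 Fragment (200 µM) or vehicle was incubated for 3 h with triplicate HEK293T lysate samples of 495 µg, which were then treated with Biotin-Ahx-Ub-VS at 0.5 µM final for 1 h. Labelled DUBs were enriched on NeutrAvidin, digested with LysC and trypsin, and analysed by diaPASEF LC-MS/MS. Values are average log2 fragment/vehicle ratios from an unpaired t-test on global-median-normalised Spectronaut label-free quantities, using proteins with ≥2 unique peptides.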

USP24 = USP24 (UniProt Q9UPU5)
USP24, sequence (Q9UPU5 whole entry): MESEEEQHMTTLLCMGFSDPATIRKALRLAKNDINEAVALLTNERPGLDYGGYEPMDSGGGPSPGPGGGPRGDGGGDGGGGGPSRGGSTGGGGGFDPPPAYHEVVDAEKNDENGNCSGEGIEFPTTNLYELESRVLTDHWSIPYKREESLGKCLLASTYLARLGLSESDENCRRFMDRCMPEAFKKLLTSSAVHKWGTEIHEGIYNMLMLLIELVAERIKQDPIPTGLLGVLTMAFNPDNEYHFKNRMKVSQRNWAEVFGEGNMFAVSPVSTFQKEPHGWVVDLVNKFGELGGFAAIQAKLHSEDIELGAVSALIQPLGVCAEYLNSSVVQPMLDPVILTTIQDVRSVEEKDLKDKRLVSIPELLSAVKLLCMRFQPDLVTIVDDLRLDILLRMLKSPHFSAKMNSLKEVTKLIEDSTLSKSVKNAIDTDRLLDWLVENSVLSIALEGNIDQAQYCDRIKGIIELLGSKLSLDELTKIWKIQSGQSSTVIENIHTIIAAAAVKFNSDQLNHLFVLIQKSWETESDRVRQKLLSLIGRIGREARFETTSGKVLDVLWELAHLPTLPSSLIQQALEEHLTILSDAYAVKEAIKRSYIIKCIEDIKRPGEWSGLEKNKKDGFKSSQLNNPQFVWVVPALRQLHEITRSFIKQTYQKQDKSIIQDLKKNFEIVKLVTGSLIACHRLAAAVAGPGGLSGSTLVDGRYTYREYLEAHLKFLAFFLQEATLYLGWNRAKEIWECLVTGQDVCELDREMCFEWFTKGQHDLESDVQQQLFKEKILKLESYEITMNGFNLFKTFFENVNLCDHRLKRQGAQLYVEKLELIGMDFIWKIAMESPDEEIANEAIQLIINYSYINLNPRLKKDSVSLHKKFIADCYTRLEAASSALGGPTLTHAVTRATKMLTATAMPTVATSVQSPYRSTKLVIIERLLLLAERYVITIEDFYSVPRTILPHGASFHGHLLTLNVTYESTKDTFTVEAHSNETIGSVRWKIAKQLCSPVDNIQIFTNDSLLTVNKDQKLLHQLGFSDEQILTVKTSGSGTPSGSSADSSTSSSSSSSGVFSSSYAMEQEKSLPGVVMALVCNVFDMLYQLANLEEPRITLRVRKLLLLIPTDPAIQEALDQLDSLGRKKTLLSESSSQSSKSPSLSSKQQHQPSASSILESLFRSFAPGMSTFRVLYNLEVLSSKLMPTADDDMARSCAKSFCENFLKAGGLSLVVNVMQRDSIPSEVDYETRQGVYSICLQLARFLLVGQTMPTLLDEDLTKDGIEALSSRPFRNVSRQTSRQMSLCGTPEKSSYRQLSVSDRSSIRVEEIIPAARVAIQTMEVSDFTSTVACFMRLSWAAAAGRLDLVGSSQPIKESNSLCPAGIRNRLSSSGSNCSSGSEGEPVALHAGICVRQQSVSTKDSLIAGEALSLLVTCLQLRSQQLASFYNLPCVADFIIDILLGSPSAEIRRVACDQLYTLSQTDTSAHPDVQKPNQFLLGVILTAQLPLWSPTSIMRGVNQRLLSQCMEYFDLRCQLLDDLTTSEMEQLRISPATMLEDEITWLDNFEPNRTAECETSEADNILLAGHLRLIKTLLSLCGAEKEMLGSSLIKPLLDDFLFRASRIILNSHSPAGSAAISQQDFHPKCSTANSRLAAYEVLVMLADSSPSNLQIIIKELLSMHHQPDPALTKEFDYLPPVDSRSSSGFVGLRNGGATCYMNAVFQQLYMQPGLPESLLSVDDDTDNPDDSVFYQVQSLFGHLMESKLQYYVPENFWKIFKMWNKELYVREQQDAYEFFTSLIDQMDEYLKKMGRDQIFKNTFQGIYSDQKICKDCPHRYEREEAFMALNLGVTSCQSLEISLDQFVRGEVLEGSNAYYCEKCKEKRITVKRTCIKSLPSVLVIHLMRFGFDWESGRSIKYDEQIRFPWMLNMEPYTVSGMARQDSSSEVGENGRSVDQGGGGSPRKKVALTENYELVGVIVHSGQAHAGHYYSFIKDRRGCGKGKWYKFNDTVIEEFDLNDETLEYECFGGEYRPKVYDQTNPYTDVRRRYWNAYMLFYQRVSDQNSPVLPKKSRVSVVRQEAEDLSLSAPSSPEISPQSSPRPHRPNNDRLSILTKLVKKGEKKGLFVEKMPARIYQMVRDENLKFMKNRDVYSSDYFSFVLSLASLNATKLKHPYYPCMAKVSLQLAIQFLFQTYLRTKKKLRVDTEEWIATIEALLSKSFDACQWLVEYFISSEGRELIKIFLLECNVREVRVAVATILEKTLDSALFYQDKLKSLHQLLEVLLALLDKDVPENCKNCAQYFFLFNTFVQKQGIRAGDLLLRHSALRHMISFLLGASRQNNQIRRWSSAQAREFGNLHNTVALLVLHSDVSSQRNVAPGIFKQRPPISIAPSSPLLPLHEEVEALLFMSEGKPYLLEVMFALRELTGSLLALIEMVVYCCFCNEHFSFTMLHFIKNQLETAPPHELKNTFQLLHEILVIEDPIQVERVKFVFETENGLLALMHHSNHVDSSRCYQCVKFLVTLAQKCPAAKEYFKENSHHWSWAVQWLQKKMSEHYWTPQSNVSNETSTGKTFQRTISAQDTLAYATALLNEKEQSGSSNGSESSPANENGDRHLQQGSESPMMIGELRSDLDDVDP
How it was run: as §1

USP25 = molecular target: T2, USP25 (UniProt Q9UHP3)
T2 sequence (whole entry): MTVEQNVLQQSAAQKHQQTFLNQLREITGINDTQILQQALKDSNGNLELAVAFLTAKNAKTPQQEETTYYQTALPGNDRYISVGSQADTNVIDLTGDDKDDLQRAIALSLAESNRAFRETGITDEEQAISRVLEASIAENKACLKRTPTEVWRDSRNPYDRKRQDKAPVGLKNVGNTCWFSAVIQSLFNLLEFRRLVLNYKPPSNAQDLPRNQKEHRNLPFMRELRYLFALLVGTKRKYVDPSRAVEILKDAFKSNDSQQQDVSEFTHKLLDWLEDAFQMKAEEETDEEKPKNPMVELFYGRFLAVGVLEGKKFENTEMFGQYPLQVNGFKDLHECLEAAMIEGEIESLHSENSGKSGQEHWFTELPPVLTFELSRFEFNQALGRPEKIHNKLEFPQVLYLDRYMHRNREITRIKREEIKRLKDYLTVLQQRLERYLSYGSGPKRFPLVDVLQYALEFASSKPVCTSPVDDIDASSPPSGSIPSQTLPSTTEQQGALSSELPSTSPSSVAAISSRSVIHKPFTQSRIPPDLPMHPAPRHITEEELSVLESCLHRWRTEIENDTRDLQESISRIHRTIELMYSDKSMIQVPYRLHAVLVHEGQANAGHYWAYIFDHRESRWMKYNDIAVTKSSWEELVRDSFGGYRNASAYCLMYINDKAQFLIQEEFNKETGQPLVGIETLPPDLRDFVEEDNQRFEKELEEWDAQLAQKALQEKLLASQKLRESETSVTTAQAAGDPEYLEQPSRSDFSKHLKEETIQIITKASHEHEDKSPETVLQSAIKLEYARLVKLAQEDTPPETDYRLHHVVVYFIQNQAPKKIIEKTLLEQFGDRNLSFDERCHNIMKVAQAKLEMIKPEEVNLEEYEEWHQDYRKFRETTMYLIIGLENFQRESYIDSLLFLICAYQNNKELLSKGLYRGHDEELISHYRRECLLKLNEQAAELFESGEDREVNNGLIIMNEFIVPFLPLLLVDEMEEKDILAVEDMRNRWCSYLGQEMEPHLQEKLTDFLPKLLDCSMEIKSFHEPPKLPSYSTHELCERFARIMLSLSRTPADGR
How it was run: as §1

USP28 = molecular target: T3, USP28 (UniProt Q96RU2)
T3 sequence (whole entry): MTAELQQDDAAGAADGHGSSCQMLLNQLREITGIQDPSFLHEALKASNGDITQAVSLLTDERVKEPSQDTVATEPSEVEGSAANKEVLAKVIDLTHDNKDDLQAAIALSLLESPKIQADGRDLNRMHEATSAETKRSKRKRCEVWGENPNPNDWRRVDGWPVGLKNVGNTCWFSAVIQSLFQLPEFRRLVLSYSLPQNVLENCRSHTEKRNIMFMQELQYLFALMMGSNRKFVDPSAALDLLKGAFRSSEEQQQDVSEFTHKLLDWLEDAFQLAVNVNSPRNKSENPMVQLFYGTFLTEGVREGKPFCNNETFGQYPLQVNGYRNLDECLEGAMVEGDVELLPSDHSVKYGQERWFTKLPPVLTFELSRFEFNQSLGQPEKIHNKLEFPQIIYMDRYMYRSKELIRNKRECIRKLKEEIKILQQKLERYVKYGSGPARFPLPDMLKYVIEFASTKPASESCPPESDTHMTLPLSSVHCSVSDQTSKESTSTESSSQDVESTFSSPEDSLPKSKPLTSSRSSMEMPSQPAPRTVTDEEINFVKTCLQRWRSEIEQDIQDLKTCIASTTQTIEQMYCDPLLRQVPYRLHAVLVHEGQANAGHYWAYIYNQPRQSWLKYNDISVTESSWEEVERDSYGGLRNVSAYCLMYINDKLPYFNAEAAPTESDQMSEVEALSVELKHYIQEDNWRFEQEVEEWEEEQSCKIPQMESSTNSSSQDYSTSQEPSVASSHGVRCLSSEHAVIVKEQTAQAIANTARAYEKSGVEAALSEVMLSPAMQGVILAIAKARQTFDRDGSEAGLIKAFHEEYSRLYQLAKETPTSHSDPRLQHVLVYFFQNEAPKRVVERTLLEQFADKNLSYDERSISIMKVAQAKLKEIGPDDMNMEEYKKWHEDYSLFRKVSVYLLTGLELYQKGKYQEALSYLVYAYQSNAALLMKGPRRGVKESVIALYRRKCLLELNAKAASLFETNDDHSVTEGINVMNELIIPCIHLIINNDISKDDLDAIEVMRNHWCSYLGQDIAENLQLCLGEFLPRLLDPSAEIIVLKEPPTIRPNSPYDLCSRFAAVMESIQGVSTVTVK
How it was run: as §1

Measured: log2 ratio of Biotin-Ahx-Ub-VS probe labelling

Cc1ccc(CN(CCO)C(=O)CCl)cc1
inactive: USP19 -0.37 | USP24 -0.445 | USP25 -0.431 | USP28 -0.569
